High-throughput results (PubChem BioAssay)
WT yeast gro inh = growth inhibition of WT yeast, mitochondrial fusion screen. mitochondrial fusion phenotypic screen, WT strain. inhibition, % at 10 µM. actives 2.1% (n = 190,000); in the data active = inhibition above about 58%; tested in S. cerevisiae
ROMK primary = human ROMK K+ channel modulation, primary screen. actives 2% (n = 130,000). Tet-inducible ROMK, thallium flux fluorescence; actives lie on both sides. AID 1918. B-score at 10 µM;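 active = signal ratio slope over the read window, or its plate-corrected B-score, at least 3 SD from the plate mean, either direction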;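 also: B-score of the F/F0 ratio slope over 7 to 12 s after thallium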
Target sequence (P48048 whole entry, looked up): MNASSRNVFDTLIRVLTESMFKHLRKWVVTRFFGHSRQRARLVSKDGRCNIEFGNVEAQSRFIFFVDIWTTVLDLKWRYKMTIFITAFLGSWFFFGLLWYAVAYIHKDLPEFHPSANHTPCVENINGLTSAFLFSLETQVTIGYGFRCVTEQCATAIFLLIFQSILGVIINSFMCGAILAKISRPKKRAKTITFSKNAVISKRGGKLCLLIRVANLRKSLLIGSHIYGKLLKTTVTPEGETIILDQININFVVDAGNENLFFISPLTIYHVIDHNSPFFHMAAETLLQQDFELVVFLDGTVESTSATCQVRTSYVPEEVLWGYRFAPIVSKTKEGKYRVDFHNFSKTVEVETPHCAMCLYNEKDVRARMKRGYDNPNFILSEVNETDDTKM
Insulin prom inh = TRM-6 insulin promoter activity inhibition. inhibition, % at 2 µM. TRM-6 cells (human fetal islet line), insulin promoter-eGFP reporter, imaging; reporter expression induced with tamoxifen. actives 0.9% (n = 130,000);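 active = inhibition above the mean plus 3 SD, with well images judged a real hit on visual review, cut at about 60% in these data, passing the limit was not always enough; inconclusive = inhibition over the cutoff but images rejected on review; inactive = inhibition not above the cutoff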
KCC2 mod = modulates chloride dependent transport by human KCC2; KCC2 cells, thallium flux FluoZin-2 fluorescence; B-score of Tl+ flux slope (higher = more flux/activation; lower = inhibition) at 10 µM; actives 2.2% (n = 190,000);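 active = thallium flux slope and its plate-corrected score both differing from the plate sample mean at a set confidence after two filtering rounds, in either direction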;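 also: slope of fluorescence scaled to starting intensity during 10 to 20 s after thallium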
Ins promoter up = MIN6 insulin promoter up-regulation; actives 0.3% (n = 190,000); z-score at 5 µM; MIN6 insulin promoter-GFP reporter, high-content imaging; stronger effect = higher value;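 active = z-score above 3 at 5 µM with at least 500 cells counted in the well; inconclusive = wells under 500 cells, flagged as cytotoxic or low count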
Lmaj promast = inhibitors of Leishmania major promastigote growth | Leishmania major promastigotes, resazurin fluorescence viability | inhibition, % at 10 µM | actives 9% (n = 200,000) | AID 1063; in the data active = inhibition above about 50%;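 also: promastigotes grown with compound for 44 hours at 28 °C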
KCC2 sec1 = confirmation of human KCC2 transport modulators. normalised thallium flux (F/F0 slope) at 10 µM. shares compounds with KCC2 mod. actives 15% (n = 3,700). HEK293-KCC2, thallium flux, FluoZin2 fluorescence; stronger effect = higher value;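 active = thallium flux slope above the same plate's solvent-only control mean plus 3 SD; inconclusive = the two replicate wells disagree; inactive = no significant difference from solvent-only control wells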
KCC2 bumet counter = thallium flux persisting under bumetanide in KCC2 cells, counter-screen secondary assay; shares compounds with KCC2 mod; HEK293-KCC2 + bumetanide/ouabain, thallium flux FluoZin2; stronger effect = higher value; normalized thallium flux at 10 µM; actives 49% (n = 3,700); AID 1714;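 active = thallium entry rate above the same plate's blocked-transporter control wells by more than 3 SD; inconclusive = the two repeat wells disagree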;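 also: raw slope of fluorescence over initial fluorescence between 10 and 20 s after thallium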
KCC2 sec2 = KCC2 (human) modulation, second secondary assay | normalized thallium flux at 10 µM | actives 23% (n = 3,700) | shares compounds with KCC2 mod | HEK293-KCC2, thallium flux FluoZin2 fluorescence; actives lie on both sides; F/F0 rise rate, 10–20 s post-thallium;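 active = thallium flux slope more than 3 SD above or below the plate's solvent-only control mean, mostly below; inconclusive = the two repeat wells disagreed; inactive = no significant shift from solvent-only controls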;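 also: raw slope with 0.1% DMSO as baseline and bumetanide as block control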
HEK293 Tl flux = acts in parental HEK cells, KCC2 counter-screen. shares compounds with KCC2 mod. HEK293 parental cells, thallium flux FluoZin2, ouabain; baseline-ratio fluorescence slope, 10–20 s after thallium. thallium flux rate (normalised fluorescence) at 10 µM. actives 46% (n = 3,700);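 active = thallium flux rate significantly above the same plate's solvent-only control wells, beyond their mean plus 3 SD; inconclusive = the two replicate wells gave conflicting results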
KCC2 retest ouab = modulates human KCC2 on retest with ouabain; shares compounds with KCC2 mod; HEK293-KCC2, thallium flux FluoZin2 fluorescence; bidirectional: low = inhibitor, high = activator; raw Tl+ flux slope (below DMSO = inhibition, above = activation) at 10 µM; actives 48% (n = 3,700);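 active = thallium flux slope beyond 3 SD from same-plate DMSO control mean in most replicates, usually higher, sometimes lower; inconclusive = repeat tests gave conflicting results; inactive = no significant difference from controls in most replicates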;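 also: slope of initial-normalized fluorescence between seconds 10 and 20 after thallium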
HEK293 Tl flux2 = counter-screen for KCC2 modulators: effect in parental HEK293 cells; thallium flux slope at 10 µM; thallium flux FluoZin-2 fluorescence slope; AID 1718; actives 33% (n = 3,700); shares compounds with KCC2 mod;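 active = thallium flux slope above the same plate's solvent-control mean plus 3 SD in both duplicate wells; inconclusive = duplicate wells that disagreed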;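 also: run without ouabain in cells lacking the KCC2 cotransporter; slope of fluorescence scaled to its starting value between 10 and 20 s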
* = called active by the depositor; ? = inconclusive; nt = no result given. Hits are enriched below; roughly 12% of the tested compounds scored in any of these assays.

SMILES	WT yeast gro inh	ROMK primary	Insulin prom inh	KCC2 mod	Ins promoter up	Lmaj promast	KCC2 sec1	KCC2 bumet counter	KCC2 sec2	HEK293 Tl flux	KCC2 retest ouab	HEK293 Tl flux2
CCOC(=O)C1CCCN(C(=O)Nc2cccc(Cl)c2)C1 (stereo not given)	13.9	nt	-30.0	-0.363	0.25	-7.2	nt	nt	nt	nt	nt	nt
CCOC(=O)c1sc(Nc2nc3ccc(OC)cc3s2)cc1C	57.2	nt	nt	0.802	1.18	-0.6	nt	nt	nt	nt	nt	nt
Cc1ccc(C(=O)CC2(O)C(=O)N(C)c3ccc(Br)cc32)c(C)c1 (stereo not given)	5.8	nt	nt	-3.63*	-0.55	-4.3	0.00858	?	0.0311	0.00897*	0.022	0.0101
Cc1cc(OCC(=O)N(C)C2CCCCC2)ccc1Cl	15.6	nt	nt	nt	-0.36	2.6	nt	nt	nt	nt	nt	nt
O=C(Nc1nc(SCc2ccc(F)cc2)ns1)c1ccco1	68.5*	-0.399	-93.6	-3.72*	0.15	-9.4	0.00587	?	0.0213*	?	0.0118*	0.0106
Cc1ccc(NC(=S)N/N=C2\CCCCC2C)cc1 (stereo not given)	29.6	-0.723	nt	6.87*	0.09	-2.4	0.00587	0.0318*	0.0387*	0.0202*	0.0335*	0.0222*
S=c1[nH]nc(COc2ccccc2)n1/N=C/C=C/c1ccccc1	70.7*	0.692	0.0	12.3*	0.6	-6.1	0.0135*	0.139*	0.0341	0.0209*	0.0563*	?
C/C(=N\S(=O)(=O)c1ccc(C)cc1)NC(=S)Nc1ccc(C)cc1	6.3	-0.00341	nt	0.28	1.09	7.9	nt	nt	nt	nt	nt	nt
Cc1ccc(-c2n[nH]c(=S)c3ccccc23)cc1	-18.2	1.21	58.3	8.94*	-0.83	-7.7	0.00917	0.0246*	0.0295	0.00975*	?	0.00954
CC1=C/C(=N\NC(=S)NCc2ccccc2)CC1	13.8	-0.338	nt	0.509	0.4	-1.8	nt	nt	nt	nt	nt	nt
Cc1ccccc1NC1=NC(=S)N(c2ccccc2)C12CCCCC2	29.4	0.974	-14.3	56.6*	-0.41	12.7	0.025*	0.162*	0.043*	0.0779*	0.11*	0.0223*
CCOC(=O)N1CCN(S(=O)(=O)c2ccc(C(=O)NNc3nc4cc(C)cc(C)c4s3)cc2)CC1	5.5	1.2	26.8	-0.926	-0.74	20.8	nt	nt	nt	nt	nt	nt
CC(CCc1ccccc1)NC(=S)NC(=O)c1ccco1 (stereo not given)	5.1	1.24	-52.9	103*	-0.32	6.5	0.0352*	0.0904*	0.0701*	0.0701*	0.0758*	0.0683*
Cc1cc(NC(=S)NC(=O)c2ccco2)c2ccccc2n1	21.3	0.842	47.6	28.7*	0.29	-5.9	?	0.0838*	0.0663*	0.0563*	0.0712*	0.0583*
Cc1cnc(CN(C)C(=O)c2cc(COc3c(F)cccc3F)on2)[nH]1	-15.1	0.298	nt	nt	-1.2	-0.8	nt	nt	nt	nt	nt	nt
O=c1[nH]c2cc3c(cc2cc1CN(Cc1nnnn1CC1CCCO1)C1CCCCC1)OCO3 (stereo not given)	3.7	-1.4	nt	7.43*	-0.03	-6.7	0.00567	?	0.0252*	0.00675	0.0161*	?
Cc1ccc2nc(N/C(=N/S(=O)(=O)c3ccc(F)cc3)c3ccccc3)sc2c1	9.1	0.0015	-64.3	4.46*	-0.07	10.6	0.00947	0.00666	0.031	?	0.0195	?
CC(C)Sc1nnc([C@H](Cc2c[nH]c3ccccc23)NC(=O)OC(C)(C)C)o1	21.4	-0.713	31.2	-6.29*	0.39	5.8	0.00692	0.00506	0.028*	?	0.0126*	0.0107
CN(C)S(=O)(=O)c1cccc(NC(=O)c2cnccn2)c1	-24.1	0.0612	nt	0.244	-0.24	9.4	nt	nt	nt	nt	nt	nt
CN1CCN(C(=O)c2ccc(CS(=O)(=O)c3c(Cl)cccc3Cl)o2)CC1	3.7	nt	nt	-3.31*	0.31	-5.7	0.0059	0.00466	0.0334	0.00767	0.0181	0.0116
O=C(CSc1nccc(=O)[nH]1)Nc1ccc2c(c1)OCCO2	1.5	0.143	nt	1.46	-0.61	-2.3	nt	nt	nt	nt	nt	nt
O=C(c1cccc(S(=O)(=O)Nc2cccc(C(F)(F)F)c2)c1)N1CCOCC1	nt	nt	nt	0.887	0.35	nt	nt	nt	nt	nt	nt	nt
CCOC(=O)C(C)Oc1nc(Oc2ccccc2)nc(N(C)C)n1 (stereo not given)	2.8	-0.0422	27.3	0.125	0.66	4.0	nt	nt	nt	nt	nt	nt
COc1cccc(NC(=S)NN=C2CCC(C(C)(C)C)CC2)c1 (stereo not given)	-5.8	-0.381	-29.7	4.87*	0.43	-2.8	0.00601	0.00905*	0.0294	0.0123*	0.02	0.0106
CCOCCCn1c(=S)[nH]c2ncccc2c1=O	14.1	nt	100.0*	5.27*	0.28	-4.9	0.00642	0.0173*	0.0368	0.0178*	?	0.021*
SMILES	WT yeast gro inh	ROMK primary	Insulin prom inh	KCC2 mod	Ins promoter up	Lmaj promast	KCC2 sec1	KCC2 bumet counter	KCC2 sec2	HEK293 Tl flux	KCC2 retest ouab	HEK293 Tl flux2
CCOC(=O)Cn1c(=S)[nH]c2c(oc3ccc(Cl)cc32)c1=O	-5.1	-0.0676	33.3	nt	0.2	-4.6	0.0219*	0.0414*	0.0334	0.0198*	0.0396*	0.0143*
COc1ccccc1NC(=O)CSc1nnc(Cc2ccccc2)o1	12.5	nt	43.8	-2.08	-0.92	-1.7	nt	nt	nt	nt	nt	nt
COC(=O)c1c(C)nc(C)c(C(=O)OC)c1-c1ccsc1	nt	nt	nt	0.975	-0.45	nt	nt	nt	nt	nt	nt	nt
O=C(O)c1cccc(Nc2nc(Nc3ccccc3)nc(N3CCCC3)n2)c1	-17.3	nt	-33.3	-3*	-0.36	-2.1	0.00843	0.00568	0.0285	?	0.029*	?
CC(O)/C=C/C1OC(=O)CC1Nc1ccc(C=O)cc1 (stereo not given)	3.3	nt	nt	0.122	1.45	-14.3	nt	nt	nt	nt	nt	nt
NC(=O)[C@H]1CC2(CC(c3cccc(NC(=O)[C@H]4CCC(=O)N4)c3)=NO2)CN1C(=O)c1ccccc1 (stereo not given in full)	nt	nt	nt	-0.056	-0.6	nt	nt	nt	nt	nt	nt	nt
O=C(CSc1nccc2ccccc12)N1CCN(c2ccccn2)CC1	11.5	nt	nt	-3.3*	1.1	1.5	0.0066	0.00447	0.0269	0.00756	0.015*	0.0105
Cc1ccc(OCCCN2C(=O)C(=O)c3cc(C)ccc32)cc1	16.0	-0.0964	nt	0.0142	0.44	-2.6	nt	nt	nt	nt	nt	nt
CC(C)OP(=O)(CCP(=O)(OC(C)C)OC(C)C)OC(C)C	nt	nt	nt	1.34	0.28	nt	nt	nt	nt	nt	nt	nt
CCC(C)[C@H]1CNC(=O)C(=O)N1CCCc1cc(OC)c(OC)c(OC)c1 (stereo not given in full)	nt	nt	nt	-0.185	-0.14	nt	nt	nt	nt	nt	nt	nt
